Assay outcomes deposited in PubChem BioAssay by National Center for Advancing Translational Sciences (NCATS).
The list is not random: actives were taken first. Their share in the collection is about 4.3%.
SW480 rereplic = A quantitative high throughput screen for small molecules that induce DNA re-replication in SW480 colon adenocarcinoma cells. 340,000 tested, 1.8% active. Potency, µM (highest dose often 46.1 µM), inactives show at the top dose re-replication activation, usual class: activators. SW480 DNA re-replication, Hoechst DNA content imaging, 48 h. AID 624297, 2012; note: potency is the fitted concentration of half-maximal effect; % of control where 0% means no effect; nearly all actives have a fitted effect of over 55% in size
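Hoechst fluorescence of nuclei (405 nm excitation, 500-530 nm emission) measured by plate-scanning imager after 48 hr compound exposure at 37 C; re-replication scored as increased number of nuclei with elevated intensity.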
uPA generation = qHTS for Inhibitors of Cell Surface uPA Generation; cell surface uPA generation assay, qHTS; Potency, µM (top dose mostly 38.3 µM), for inactives: at the top dose activity change, negative = inhibition, usual class: inhibitors; 330,000 tested, 0.31% active; active = well fitted inhibition curve with a large enough effect; inconclusive = small, poorly fitted or top-dose-only effect; inactive = no such curve, though single readings can be large or run the other way; tested in mouse RAW 264.7 cells; note: potency is the fitted concentration of half-maximal effect; % is set by controls: 0 for no effect and ±100 for the full control effect; nearly all actives have a fitted effect of over 55% in size
MCF10A rereplic = A quantitative high throughput screen for small molecules that induce DNA re-replication in MCF 10a normal breast cells; MCF 10A DNA re-replication, Hoechst nuclear intensity, 48 h; Potency, µM (titrated, usually from 46.1 µM), for the others: at the highest dose activity, positive = re-replication, actives largely listed as activators; 350,000 tested, 2.9% active; AID 624296, 2012; note: potency is the fitted concentration of half-maximal effect; % of control where 0% means no effect; nearly all actives have a fitted effect of over 50% in size
Giardia kill = Small Molecules that selectively kill Giardia lamblia: qHTS; Giardia lamblia trophozoite viability; activity change, % at 7.66 µM, hits read low; 340,000 tested, 0.15% active; in the data active = activity change below about -80%; inconclusive = between about -30% and that limit;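 note: parasites exposed to compound for two days anaerobically before the ATP read; % is set by controls: 0 for no effect and ±100 for the full control effect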
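Each well holds 100 Giardia trophozoites and compound. After two days (48 hrs) at 37 deg C in anaerobic conditions, ATP is quantified by luminescence.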
Numbers without * were called inactive; u = inconclusive; x = not tested or not shown. Unless noted, calls come from the whole dose curve; as a rule, active = well fitted activation curve with a large enough effect; inconclusive = small, poorly fitted or top-dose-only effect; inactive = no such curve, though single readings can be large or run the other way.

SMILES | SW480 rereplic | uPA generation | MCF10A rereplic | Giardia kill
O=C(CS(=O)(=O)c1ccccc1)Nc1ncc([N+](=O)[O-])s1 | 0% | 2% | -2% | u
CC(=O)Nc1ccc(NS(=O)(=O)c2ccc(C)cc2)cc1[N+](=O)[O-] | -1% | -1% | -20% | 14
O=C(COc1ccccc1[N+](=O)[O-])Nc1cccc(Cl)c1N1CCOCC1 | u | 10µM* | u | -16
CC(=O)Nc1ccc(Nc2c3c4c(cccc4n(C)c2=O)C(=O)c2ccccc2-3)cc1 | -3% | 1% | 12% | 44
Nc1nc(Cl)cc(N2CCC(c3cc(-c4ccc(Cl)cc4)n[nH]3)CC2)n1 | 16µM* | x | 26µM* | 0
O=C(CSC(=O)c1ccccc1)Nc1ccccc1F | -5% | 3% | 9% | -19
Cn1c(=O)[nH]c(=O)c2c1nc(CN1CCN(c3cccc(Cl)c3)CC1)n2CCc1ccccc1 | 15% | 12% | -2% | 28
O=C(/C=C/c1ccco1)Nc1ccc2nc3n(c(=O)c2c1)CCCC3 | -8% | 2µM* | u | 8
CCCNC(=O)C1CC(=O)N(c2ccc(OCc3ccc(F)cc3)cc2)C1 (configuration not stated) | -67% | u | 0.65µM* | 11
COCCCn1c(=N)c(C(=O)NCc2ccc3c(c2)OCO3)cc2c(=O)n3ccccc3nc21 | u | 0% | 12% | 3
CC/C=C1/N=C2C(=O)N(C)C(=O)N=C2N(C)N1 | x | x | x | -88*
Cc1ccc(C2N(C)c3ccccc3-c3nc4ccccc4n32)o1 (configuration not stated) | u | x | u | -3
O=C1c2ccccc2NC(c2cccc(F)c2)N1Cc1ccccc1 (configuration not stated) | u | -13% | 21µM* | 10
Cc1ccc(N2C(=O)CC(Sc3nc(C)cc(C)n3)C2=O)cc1 (configuration not stated) | u | 5µM* | u | 14
CC[C@H](C)[C@H]1O[C@]2(CC[C@@H]1C)C[C@@H]1C[C@@H](C/C=C(\C)[C@H](O[C@@H]3C[C@H](OC)[C@H](O[C@@H]4C[C@H](OC)[C@@H](O)[C@H](C)O4)[C@H](C)O3)[C@@H](C)/C=C/C=C3\CO[C@@H]4[C@H](O)C(C)=C[C@@H](C(=O)O1)[C@]34O)O2 | -1% | x | u | x
COc1ccccc1-c1sc2cc3c(cc2c1C#CCO)OCO3 | -1% | -4% | 21µM* | u
O=C(NNC(=O)C1[C@H]2CCCC[C@@H]12)c1ccc(=O)oc1 (some centres not stated) | 2.3µM* | -4% | 14% | -12
O=C(CSc1ncccn1)N1CCCCCC1 | -6% | -9% | -6% | -6
CCOc1cc(/C=C\[N+](=O)[O-])ccc1OCC(=O)N1CCOCC1 | 26% | -8% | 6.5µM* | -17
O=C(COC(=O)c1ccc(Br)o1)Nc1ncc([N+](=O)[O-])s1 | 0% | 3% | -1% | u
CCOc1ccc(C(=O)NC(C(=O)NCCc2ccc(OC(F)F)cc2)C(C)C)cc1 (configuration not stated) | 13% | 2% | u | 22
CCCC[n+]1ccn(-c2nc3ccccc3nc2[N-]S(=O)(=O)c2ccc(Br)cc2)c1 | 18µM* | -3% | u | 1
CC12CCC(C/C1=N\N=C1\NC(=O)/C(=C\c3ccc(Cl)cc3)S1)C2(C)C (configuration not stated) | u | 2% | 5.2µM* | -21
O=S(=O)(Nc1ccc(S(=O)(=O)Nc2nccs2)cc1)c1ccc2c(c1)OCCO2 | u | -4% | 21µM* | -4
Cc1c(NS(=O)(=O)c2cccc(C(=O)NCc3cccc(Cl)c3)c2)c(=O)n(-c2ccccc2)n1C | -2% | 0% | 0% | 6
SMILES | SW480 rereplic | uPA generation | MCF10A rereplic | Giardia kill
O=S(=O)(c1ccc2nc(-c3ccccc3)[nH]c2c1)N1CCN(c2ccc(Cl)cc2)CC1 | u | 5% | 16µM* | -1
Cc1ccc(CC(=O)Nc2ncc([N+](=O)[O-])s2)cc1 | 8% | 3% | -1% | -91*
O=C(Nc1ccccn1)C1CCCN(c2ncnc3c2nc2n3CCCCC2)C1 (configuration not stated) | -3% | 0% | 23µM* | -2
Cc1ccccc1NC(=O)C(Cl)=C(Cl)Cl | u | -9% | 18µM* | 17
COc1cc(NC(=O)c2c(-c3ccccc3Cl)noc2C)c2ncccc2c1 | -27% | 1% | 10% | 17
CSc1cccc(NC(=O)COC(=O)c2ccccn2)c1 | -1% | 7% | u | 33
O=C(NCc1ccc(F)cc1)C(c1ccc(Cl)cc1)N(C(=O)c1csnn1)C1CC1 (configuration not stated) | 4% | 4% | 10% | 8
